# Measurements as given in PubChem BioAssay.
# Activity calls are given as the source filed them. Unless noted, the rule behind the calls is not given here.
# What was measured:
# [1] = compounds binding Alexa647 anti-His antibody – biochemical, small-molecule microarray, 635 nm fluorescence, artefact control for SMM control protein annotation, primary screen (AID 1128); details: higher = more signal;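 note: score merges feature fluorescence with signal-to-noise for each printed compound spot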
# [2] = test system: Human papillomavirus type 1a E7 protein (residues 1-88); experiment: HPV1a E7 small-molecule binders, primary screen, biochemical, small-molecule microarray, residues 1-88, 635 nm (AID 1129); details: small-molecule microarray binding, fluorescence 635 nm; higher = more signal
# [3] = target: Focal adhesion kinase 1 (Homo sapiens) (UniProt Q05397); experiment: PTK2 protein binding on printed compound slides – biochemical, small-molecule microarray, 635/667 nm fluorescence, BSA, DTT, primary screen (AID 1130); details: 635 nm fluorescence, higher = more signal;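 note: composite of spot emission at 667 nm and signal to noise over triplicate slides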
# [4] = test system: Fibrinogen (Alexa647-labelled); experiment: Alexa647-fibrinogen binding to printed small molecules – biochemical, small-molecule microarray, 635/667 nm fluorescence, artefact control for SMM control-protein annotation, profiling panel (AID 1131); details: fibrinogen-A647 binding fluorescence, higher = more signal;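 note: z-score merges 667 nm fluorescence with per-spot signal-to-noise over triplicate slides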
# [5] = target: Follistatin (Homo sapiens) (UniProt P19883); experiment: FST protein binding to printed compounds – biochemical, small-molecule microarray, 635/667 nm fluorescence, primary screen (AID 1132); details: 635 nm fluorescence, higher = more signal
# [6] = target: Fibroblast growth factor 2 (Homo sapiens) (UniProt P09038); experiment: basic fibroblast growth factor binding to printed compounds – biochemical, small-molecule microarray, 635/667 nm fluorescence, primary screen (AID 1133); details: FGF2, fluorescence 635/667, higher = more signal
# [7] = JC-1 mitochondrial potential readout, lung cancer cells – cell-based, A549, JC-1 fluorescence, basal, 24 h, 100 nL, profiling panel (AID 1138); details: higher = more signal;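 note: A549 lung adenocarcinoma cells under basal conditions with no added stimulus; test concentration not given here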
# Lefty1 = Lefty1 protein binding to printed compounds – biochemical, small-molecule microarray, 635/667 nm fluorescence, primary screen (AID 1139); details: fluorescence 635/667, higher = more signal
# [8] = test system: wheat germ agglutinin (Triticum aestivum), Alexa647-labelled; experiment: Alexa647-WGA lectin binding to printed small molecules – biochemical, small-molecule microarray, 635/667 nm fluorescence, artefact control for SMM control-protein annotation, profiling panel (AID 1140); details: WGA-A647 binding, 635 nm fluorescence, higher = more signal;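 note: score merges 667 nm feature emission with signal to noise over triplicate slides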
# [9] = target: Luciferin 4-monooxygenase (Photinus pyralis) (UniProt P08659); experiment: inhibition of purified Photinus pyralis luciferase – biochemical, luminescence, purified enzyme, 2006 set, primary screen (AID 1141); details: purified firefly luciferase, SteadyGlo luminescence, 30 min; higher = more signal, called active from +8 up or from −8 down;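 note: cell-free assay with purified firefly luciferase at 100 ng per well in PBS; test concentration not given here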
# [10] = test system: Wnt5a (protein binding on small-molecule microarray); experiment: small molecules binding Wnt5a protein – biophysical, small-molecule microarray, 635/667 nm fluorescence, primary screen (AID 1142); details: 635 nm fluorescence, higher = more signal;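 note: fluorescence read at 667 nm with signal to noise per printed feature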
# [11] = ATP-based viability of Huh7 replicon cells – cell-based, CellTiter-Glo luminescence, basal, 48 h, cytotoxicity control for HCV replication inhibitor project, primary screen (AID 1143); details: higher = more signal, called active from +8 up or from −8 down;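 note: Huh7 hepatoma cells carrying a hepatitis C replication reporter with no stimulus; test concentration not given here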
# [12] = Pseudomonas biofilm growth suppression – PAO1 strain, BacTiter-Glo luminescence, LB-PBS, primary screen (AID 1144); details: P. aeruginosa PAO1 biofilm, 12 h, higher = more signal
# [13] = basal CRE-LacZ reporter activity in PC12 – cell-based, unstimulated, primary screen (AID 1145); details: no forskolin, luminescence, 4.5 h, higher = more signal, called active from +8 up or from −8 down
# [14] = forskolin-driven CRE-LacZ activity in PC12 – cell-based, CRE-LacZ reporter, forskolin-stimulated, primary screen (AID 1146); details: luminescence, 4.5 h, higher = more signal, called active from +8 up or from −8 down;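 note: PC12 cells with 6xCRE LacZ reporter stimulated by forskolin 10 µM; beta-galactosidase reporter signal reflecting CREB driven transcription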
# [15] = target: Streptavidin (Streptomyces avidinii) (UniProt P22629); experiment: compounds binding control protein streptavidin – biophysical, small-molecule microarray, 635/667 nm fluorescence, artefact control for SMM compound annotation, primary screen (AID 1147); details: higher = more signal;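 note: signal reflects streptavidin binding to arrayed compounds as a control protein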
# [16] = probe aInhba binding on compound microarray – biochemical, small-molecule microarray, 635/667 nm fluorescence, primary screen (AID 1148); details: higher = more signal;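 note: score merges 667nm spot fluorescence with signal-to-noise for antibody binding to printed compounds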
# Torsin-1A (Homo sapiens) [17] = target: Torsin-1A (Homo sapiens) (UniProt O14656); experiment: TOR1A wild-type binding on microarray – cell lysate, small-molecule microarray, lysate, 635/667 nm, primary screen (AID 1149); details: COS7 hTOR1A-WT lysate, 635 nm fluorescence, higher = more signal
# Torsin-1A (Homo sapiens) [18] = target: Torsin-1A (Homo sapiens) (UniProt O14656); experiment: torsin A mutant lysate binding on microarrays – cell lysate, small-molecule microarray, COS7 lysate, 635/667 nm fluorescence, primary screen (AID 1150); details: COS7 hTOR1A mutant lysate, 635 nm fluorescence, higher = more signal;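 note: score pools 667 nm emission and signal to noise measuring lysate protein binding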
# [19] = test system: Sonic hedgehog protein (Shh); experiment: Sonic hedgehog microarray binding compounds – biochemical, small-molecule microarray, 635/667 nm fluorescence, primary screen (AID 1151); details: 635 nm fluorescence, higher = more signal;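 note: Shh protein binding to compounds spotted on small-molecule microarray slides; score combines spot fluorescence intensity with signal-to-noise across triplicate slides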
# Sequence of Focal adhesion kinase 1 (Homo sapiens) (Q05397 whole entry, looked up): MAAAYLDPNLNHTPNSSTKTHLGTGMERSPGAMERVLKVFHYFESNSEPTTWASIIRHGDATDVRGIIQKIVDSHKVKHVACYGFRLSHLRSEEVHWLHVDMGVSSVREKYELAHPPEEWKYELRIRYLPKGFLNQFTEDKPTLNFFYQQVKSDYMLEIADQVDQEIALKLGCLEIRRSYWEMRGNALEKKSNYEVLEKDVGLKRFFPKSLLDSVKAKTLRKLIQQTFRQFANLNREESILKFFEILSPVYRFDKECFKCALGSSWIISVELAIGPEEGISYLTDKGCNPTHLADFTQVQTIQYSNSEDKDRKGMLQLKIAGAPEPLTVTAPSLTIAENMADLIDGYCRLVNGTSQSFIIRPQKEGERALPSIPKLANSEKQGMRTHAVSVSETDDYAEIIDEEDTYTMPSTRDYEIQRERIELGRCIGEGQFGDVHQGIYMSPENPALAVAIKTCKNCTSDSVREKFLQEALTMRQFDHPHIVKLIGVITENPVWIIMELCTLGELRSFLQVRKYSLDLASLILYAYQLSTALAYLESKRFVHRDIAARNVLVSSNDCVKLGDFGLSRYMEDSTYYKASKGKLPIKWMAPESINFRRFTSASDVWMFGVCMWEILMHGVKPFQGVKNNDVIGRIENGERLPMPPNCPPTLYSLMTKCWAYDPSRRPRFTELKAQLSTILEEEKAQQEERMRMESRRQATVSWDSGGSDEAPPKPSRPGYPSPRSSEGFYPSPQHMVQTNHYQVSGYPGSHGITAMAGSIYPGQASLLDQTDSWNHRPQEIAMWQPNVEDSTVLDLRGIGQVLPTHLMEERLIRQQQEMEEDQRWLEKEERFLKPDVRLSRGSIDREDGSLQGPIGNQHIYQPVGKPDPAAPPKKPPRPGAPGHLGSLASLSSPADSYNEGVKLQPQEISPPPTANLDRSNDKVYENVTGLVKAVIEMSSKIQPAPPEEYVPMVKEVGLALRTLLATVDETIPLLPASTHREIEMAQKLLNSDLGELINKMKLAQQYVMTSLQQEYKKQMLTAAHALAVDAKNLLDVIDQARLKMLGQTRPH
# Sequence of Torsin-1A (Homo sapiens) (O14656 whole entry, looked up): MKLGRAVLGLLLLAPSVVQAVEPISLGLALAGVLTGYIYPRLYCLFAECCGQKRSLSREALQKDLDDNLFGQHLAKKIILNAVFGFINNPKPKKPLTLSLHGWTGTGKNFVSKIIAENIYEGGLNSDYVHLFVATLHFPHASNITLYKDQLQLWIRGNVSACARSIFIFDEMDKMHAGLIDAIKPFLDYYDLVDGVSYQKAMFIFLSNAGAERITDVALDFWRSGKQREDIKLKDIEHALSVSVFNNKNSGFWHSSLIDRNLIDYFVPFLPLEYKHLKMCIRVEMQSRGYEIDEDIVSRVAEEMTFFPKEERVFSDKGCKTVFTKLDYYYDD
# Sequence of Streptavidin (Streptomyces avidinii) (P22629 whole entry, looked up): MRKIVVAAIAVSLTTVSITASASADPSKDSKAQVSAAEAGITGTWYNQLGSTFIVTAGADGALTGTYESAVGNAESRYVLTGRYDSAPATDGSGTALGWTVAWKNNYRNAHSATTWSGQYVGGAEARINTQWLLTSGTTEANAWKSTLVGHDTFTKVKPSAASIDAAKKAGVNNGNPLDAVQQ
# Sequence of Follistatin (Homo sapiens) (P19883 whole entry, looked up): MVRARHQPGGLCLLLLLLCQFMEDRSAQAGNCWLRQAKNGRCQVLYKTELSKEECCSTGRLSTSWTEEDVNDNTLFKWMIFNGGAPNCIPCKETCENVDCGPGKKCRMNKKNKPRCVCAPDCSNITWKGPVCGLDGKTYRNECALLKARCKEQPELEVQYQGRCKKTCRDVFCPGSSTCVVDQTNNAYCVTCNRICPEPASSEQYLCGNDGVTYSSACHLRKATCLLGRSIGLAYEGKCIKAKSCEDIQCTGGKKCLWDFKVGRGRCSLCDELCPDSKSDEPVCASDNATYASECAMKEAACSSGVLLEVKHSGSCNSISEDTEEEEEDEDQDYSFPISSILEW
# Sequence of Luciferin 4-monooxygenase (Photinus pyralis) (P08659 whole entry, looked up): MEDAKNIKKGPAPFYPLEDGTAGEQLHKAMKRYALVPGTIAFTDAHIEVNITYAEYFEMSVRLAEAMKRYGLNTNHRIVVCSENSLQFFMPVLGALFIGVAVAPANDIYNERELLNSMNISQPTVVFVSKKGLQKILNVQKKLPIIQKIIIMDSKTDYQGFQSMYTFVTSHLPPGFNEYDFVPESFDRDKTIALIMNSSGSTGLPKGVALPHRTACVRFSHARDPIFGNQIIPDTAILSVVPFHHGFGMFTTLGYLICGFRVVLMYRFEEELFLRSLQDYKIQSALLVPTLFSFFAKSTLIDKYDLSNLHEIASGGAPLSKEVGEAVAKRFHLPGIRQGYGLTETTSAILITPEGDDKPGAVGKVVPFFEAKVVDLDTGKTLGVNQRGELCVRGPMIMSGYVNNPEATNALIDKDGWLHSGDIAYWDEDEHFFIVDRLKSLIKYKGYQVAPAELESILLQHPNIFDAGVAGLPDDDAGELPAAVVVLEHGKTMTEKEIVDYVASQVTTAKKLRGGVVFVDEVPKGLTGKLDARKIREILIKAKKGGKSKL
# Sequence of Fibroblast growth factor 2 (Homo sapiens) (P09038 whole entry, looked up): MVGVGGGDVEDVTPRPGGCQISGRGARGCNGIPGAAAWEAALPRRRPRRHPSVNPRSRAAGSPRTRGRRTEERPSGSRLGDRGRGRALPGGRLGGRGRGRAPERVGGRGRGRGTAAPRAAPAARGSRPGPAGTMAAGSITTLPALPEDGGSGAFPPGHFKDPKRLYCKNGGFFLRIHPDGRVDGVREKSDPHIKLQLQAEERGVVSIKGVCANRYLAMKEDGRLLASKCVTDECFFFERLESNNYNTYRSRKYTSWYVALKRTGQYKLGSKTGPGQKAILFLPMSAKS
Structure (SMILES),composite z-score [1],composite z-score [2],composite z-score [3],composite z-score [4],composite z-score [5],composite z-score [6],z-score [7],composite z-score (Lefty1),composite z-score [8],z-score [9],composite z-score [10],z-score [11],z-score [12],z-score [13],z-score [14],composite z-score [15],composite z-score [16],composite z-score (Torsin-1A (Homo sapiens) [17]),composite z-score (Torsin-1A (Homo sapiens) [18]),composite z-score [19]
COc1ccc([Si](C)(C)[C@@H]2[C@@H](CC(=O)N(CCO)Cc3ccccc3)O[C@]3(C(=O)N(C)c4c(Br)cc(C)cc43)[C@H]2C)cc1,0.926,0.304,0.19,-0.537,1.08,0.957,-1.33,1.17,0.114,-0.314 (inactive),0.312,-5.28 (inactive),0.336 (inactive),18.2 (active),0.429 (inactive),-0.212,-0.152,0.268,-0.0496,1.91
CC(C)C[C@@H]1NC(=O)[C@@]23C(=O)N[C@@H](Cc4ccccc4)C2[C@H](C)[C@@]2(C)O[C@H]2C3/C=C/C/C=C\CNC(=O)[C@@H]2CCCN2C1=O (stereo not given in full),0.886,-1.05,-0.0278,-0.94,0.368,0.392,0.579,0.571,-0.299,0.0046 (inactive),-0.0917,-0.577 (inactive),0.595 (inactive),1.12 (inactive),-0.2 (inactive),-0.767,0.0051,0.249,0.0725,0.468
C=CCC(OC(C)=O)[C@@H]1[C@@H](N(Cc2cccc3ccccc23)C(=O)c2ccc(C)cc2)c2cc(OCCCO)ccc2N1C(=O)c1ccc2ccccc2c1 (stereo not given in full),-0.204,0.133,0.0096,0.189,0.672,0.123,1.15,0.102,-0.193,-0.195 (inactive),0.0228,-0.487 (inactive),-0.412 (inactive),1.22 (inactive),0.197 (inactive),0.128,0.0797,0.196,0.792,0.788
Cc1ccc(S[C@]2(C(=O)O)CC(=O)N(Cc3ccccc3C(F)(F)F)[C@@H]2c2ccc(CO)cc2)cc1,-0.916,-0.543,0.0068,-0.772,-0.238,-1.18,0.391,-1.27,-0.475,0.989 (inactive),-0.297,0.455 (inactive),0.231 (inactive),0.0279 (inactive),-0.369 (inactive),-0.655,-0.113,0.0183,1.46,-1.1
